Data from PubChem BioAssay (NCI).
Compounds without any hit were thinned out: in the full panel of roughly 83,000, 20% have a hit.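 96-well plates, one dose, 48 hours. Percent growth reported; active if below 10.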 Values without a mark were called inactive. Active and inactive are the calls of the source.

What was measured:
Assay in all cases: NCI-60 one-dose screen, 48 h (100 = growth as untreated, 0 = no growth, -100 = all killed)
Conditions in all cases: 10 µM unless noted
[1] = test system: T-47D breast
[2] = test system: BT-549 breast
[3] = test system: MDA-MB-435 melanoma
[4] = test system: SW-620 colon
[5] = test system: MCF7 breast
[6] = test system: HCT-116 colon
[7] = test system: HCC-2998 colon
[8] = test system: KM12 colon

SMILES	growth [1]	growth [2]	growth [3]	growth [4]	growth [5]	growth [6]	growth [7]	growth [8]
COc1ccc(-c2ccc(=O)oc2-c2cc(OC)c(OC)c(OC)c2)cc1O	67.8%	5.78% (active)	-37.5% (active)	9.8% (active)	1.84% (active)	-67.4% (active)	-2.78% (active)	1.71% (active)
CSc1nc2ncc([N+](=O)[O-])c(=O)n2[nH]1	99.8%	104%	100%	101%	96.5%	105%	107%	103%
CN1C(=O)/C(=C\c2c(Cl)cccc2Cl)c2ccccc21	90.3%	98.7%	7.16% (active)	66.3%	68.7%	91.9%	80.4%	62.3%
COc1ccc(NC2=C(I)C(=O)c3ncccc3C2=O)cc1	-32.7% (active)	-6.34% (active)	-88.9% (active)	-60.6% (active)	-53.5% (active)	2.09% (active)	47.6%	15.3%
c1ccc([P+](c2ccccc2)(c2ccccc2)c2ccc3c4ccc([P+](c5ccccc5)(c5ccccc5)c5ccccc5)c5cccc(c6cccc2c63)c54)cc1	23.6%	-1.26% (active)	3.29% (active)	10%	16.1%	8.67% (active)	17.9%	-9.19% (active)
COC1=CC(c2ccc[nH]2)=N/C1=C\c1[nH]c(C)c(C)c1CCC(=O)OCc1ccccc1	2.57% (active)	-28.7% (active)	-39% (active)	-14.8% (active)	3.15% (active)	-76% (active)	6.09% (active)	-20.9% (active)
CCCCNC(=O)CC1=C(C)/C(=C/c2[nH]c(-c3ccc[nH]3)cc2OC)N=C1C	32.6%	41.7%	20.2%	12.5%	22.3%	3.1% (active)	33.8%	13.4%
O=C(Nc1ccc(Oc2cccc(Cl)c2)c(Cl)c1)c1cccnc1	35.6%	53.3%	-44.3% (active)	25.4%	21.6%	29.9%	58%	28.1%
CSc1nc2ccccc2cc1/C=[N+](\[O-])c1ccccc1	61.6%	66.1%	45.9%	28.9%	24.9%	10.4%	110%	100%
Cc1ccc(C)n1-c1ccccc1-n1c(C)ccc1C	91.2%	104%	94.1%	139%	101%	104%	115%	117%
COC1=CC(c2ccc[nH]2)=N/C1=C\c1[nH]c(C)c(C(=O)OC(C)C)c1C	-69.2% (active)	-7.21% (active)	-66.2% (active)	-29.2% (active)	-35.5% (active)	-90.3% (active)	-53.2% (active)	-66.3% (active)
O=C(CSc1oc(-c2ccccc2)nc1S(=O)(=O)c1ccccc1)Nc1ccc(F)cc1	69.8%	78.4%	94.8%	96.5%	92.6%	52.6%	104%	86.6%
COc1ccc(NC(=O)c2sc3nc(C)c(C(=O)/C=C/c4ccccc4)cc3c2N)cc1	57.7%	50%	15.7%	2.56% (active)	14.9%	12.3%	25.2%	18.7%
C=CCSc1nnc(NC(=O)CCl)s1	90.3%	79%	90.8%	105%	90.1%	86.3%	130%	95.3%
C#CCOC(=O)/C=C/c1cn(-c2ccccc2)nc1-c1ccc(OC)cc1	88.3%	108%	107%	112%	79.1%	74.8%	105%	96.9%
C=C(C)[C@@H]1CC[C@]2(C(=O)O)CC[C@]3(C)[C@H](CC[C@@H]4[C@@]5(C)CCC(NC(=O)c6cccc(OC(C)=O)c6OC(C)=O)C(C)(C)[C@@H]5CC[C@]43C)[C@@H]12 (stereo partly specified)	20.9%	16.5%	-56.4% (active)	2.79% (active)	4.17% (active)	-38.6% (active)	12%	12.1%
Cc1ccc(CNc2ccc3nc(CCC4CCCCC4)[nH]c3c2)cc1	3.58% (active)	88%	55.6%	32.3%	22.1%	16.3%	-25.2% (active)	39.3%
Cc1ccc(Nn2c(SCC(=O)Nc3nc(-c4ccccc4)cs3)nc(C)c2C)cc1	-2.45% (active)	63.5%	76.7%	98.8%	28.5%	40.2%	92%	82.9%
CCOC(=O)c1cc2c(n1C)-c1nc(NC(C)=O)sc1CCC2	51.8%	71.8%	98.5%	93.3%	61.6%	75.4%	113%	87.7%

SMILES	growth [1]	growth [2]	growth [3]	growth [4]	growth [5]	growth [6]	growth [7]	growth [8]
C=C1C(=O)O[C@H]2[C@H]1CC/C(COC(=O)/C=C\C(=O)NCc1ccc(Cn3c(=O)sn(CCI)c3=O)cc1)=C\CC[C@@]1(C)O[C@@H]21	57.6%	71.9%	44.9%	8.21% (active)	24.8%	19%	83.9%	97.4%
Cc1cc(=O)n(C(=O)Nc2ccccc2Cl)c2cc(O)ccc12	97.1%	94.4%	104%	93.7%	101%	101%	98.5%	98.1%
CCC(C)(C)C(=O)O[C@H]1C[C@@H](C)C=C2C=C[C@H](C)[C@H](CC[C@@H]3CC(SCCN)CC(=O)O3)[C@H]21 (stereo partly specified)	89.8%	78.7%	93.3%	81.8%	79.9%	37.5%	73.6%	88.2%
Oc1c(I)cc(I)cc1CNCc1ccccn1	14.8%	36.7%	46.8%	33.2%	28.7%	26.4%	49.3%	41.1%
C=CC[Se]C(=O)Cc1c(C)n(C(=O)c2ccc(Cl)cc2)c2ccc(OC)cc12	-24.3% (active)	0.594% (active)	8.15% (active)	5.69% (active)	-4.29% (active)	5.41% (active)	4.27% (active)	-27.9% (active)
O=C(CSc1nnc(-c2cnccn2)n1-c1ccccc1)c1ccc(Cl)cc1	85.9%	91.6%	106%	106%	94.1%	95.4%	108%	94.8%
N#CC(C#N)N=Nc1ccc(Br)cc1	8.56% (active)	49.2%	71.7%	18.4%	19.4%	13.4%	46%	80.8%
CC(C)=CCC[C@](C)(O)[C@H]1CC[C@]2(C)[C@@H]1CC[C@@H]1[C@@]3(C)C/C(=C/c4ccco4)C(=O)C(C)(C)[C@@H]3CC[C@]12C	97.8%	98.1%	97.4%	99.1%	97.2%	97.4%	105%	106%
N#Cc1ccc2c(c1)C(=O)c1c-2n(CCCN)c(=O)c2cc([N+](=O)[O-])ccc12	-78.6% (active)	-100% (active)	-86.3% (active)	-100% (active)	-74.8% (active)	-100% (active)	-100% (active)	-98% (active)
CCc1ncnc2c1ccn2C(C)c1ccc(OC)c(F)c1 (stereo unspecified)	36.1%	52.4%	6.71% (active)	27.7%	33.4%	18.8%	56.6%	27.8%
CCN(CC)CCn1c2ccc(OC)cc2c2sc3cc(OC)ccc3c(=O)c21	48.5%	61.7%	35.7%	8.87% (active)	4.61% (active)	4.6% (active)	35.7%	22.4%
O=C(CSc1nc2sc3c(c2c(=O)n1-c1ccccc1)CCCCC3)N/N=C/c1cccc([N+](=O)[O-])c1	64.1%	38.1%	72.9%	52.4%	45.9%	4.84% (active)	98%	47.6%
COc1ccc2c(c1)N(CCO)C1=C(C(=O)OC1)C2c1cccc(F)c1 (stereo unspecified)	56.7%	50%	-40.6% (active)	26.9%	18.1%	4.87% (active)	4.78% (active)	15.5%
Clc1cc(Cl)c(Cl)c(-c2nnc(SCc3ccncc3Br)o2)c1	96.1%	99%	98.4%	96.5%	91.8%	88.8%	58.6%	96.2%
CNC(=O)c1ccccc1Oc1nc(Nc2cc(OC)c(OC)c(OC)c2)ncc1Br	62.2%	62.7%	74.5%	46.7%	44.5%	46.5%	51.6%	11%
CCn1cc(C(=O)NNC(=S)Nc2ccc(C)cc2)c(=O)c2ccc(C)nc21	88.1%	97.1%	101%	99.2%	97.2%	93%	92.7%	103%
COc1cc2c(cc1OCCCN1CCN(CCCOc3cc4c(cc3OC)C(=O)N3CC(F)(F)C[C@H]3C=N4)CC1)N=C[C@@H]1CC(F)(F)CN1C2=O	34.5%	-7.9% (active)	69%	-0.878% (active)	25.5%	62%	60.5%	62.3%
COc1cc2c(c(OC)c1OC)CCC(c1cccc(C(=O)Nc3cccc(Cl)c3)c1)O2 (stereo unspecified)	36.7%	67.5%	82.1%	99.2%	73%	74.2%	91%	96.3%
c1ccc(-c2oc(-c3ccccc3)c(CN3CCCCC3)c2CN2CCCCC2)cc1	8.84% (active)	43.3%	31.7%	39.6%	11.7%	20.9%	-22.9% (active)	22%

SMILES	growth [1]	growth [2]	growth [3]	growth [4]	growth [5]	growth [6]	growth [7]	growth [8]
CN(C)CCNC(=O)c1cc2c3cc(Cl)ccc3[nH]c2c2ncccc12	24%	29.5%	-41.3% (active)	-2.12% (active)	-16.1% (active)	-56.6% (active)	-45.1% (active)	25.2%
C=C(C)[C@@H]1CCC[C@]2(COS(=O)(=O)c3ccc(C)cc3)CC[C@]3(C)[C@@H](CC[C@@H]4[C@@]5(C)CCCNC(C)(C)[C@@H]5CC[C@]43C)[C@@H]12	59.6%	83.7%	-25.3% (active)	-69.4% (active)	-32.6% (active)	-82.8% (active)	-75.8% (active)	-25.2% (active)
COc1ccc(OC)c(Nc2nnc(-c3ccc(O)c(OC)c3)o2)c1	43.9%	79.4%	85%	78.6%	77.7%	63.8%	90.6%	20.4%
COc1ccc(C2=C(Nc3ccc(C(=O)Nc4ccccc4)cc3)C(=O)N(C)C2=O)cc1	68.8%	115%	106%	106%	102%	107%	98.5%	91.6%
Nc1ncnc2c1N=C(c1ccc(Br)cc1)CC(c1cccc(Nc3ccnc4cc(C(F)(F)F)ccc34)c1)N2 (stereo unspecified)	68.6%	105%	38.3%	64.1%	22%	32.8%	67.2%	60.2%
CCNCCNc1cc(C2CCCCC2)c(C#N)c2nc3ccccc3n12	-19.4% (active)	-19.7% (active)	-38.6% (active)	7.58% (active)	14.7%	-4.22% (active)	13.6%	38.8%
O=C(C[C@]1(O)C(=O)Nc2ccccc21)c1cccc(C(F)(F)F)c1	87.9%	97.6%	103%	91.9%	81.2%	95.5%	107%	87.6%
COc1cc(C2CC(c3ccc(Nc4nc(Nc5ccc(Cl)cc5)nc(Nc5ccc(Cl)cc5)n4)cc3)=NN2C(C)=O)cc(OC)c1OC (stereo unspecified)	69.2%	104%	89.1%	106%	89%	84.9%	100%	106%
N#Cc1nc(-c2ccc(F)cc2)oc1S(=O)(=O)N1CCOCC1	-6.45% (active)	98.5%	79.8%	-77.9% (active)	30.4%	-18.4% (active)	106%	102%
CN(C)CC(C)(C)C(=O)/C=C/c1ccccc1	-30.8% [25 µM] (active)	-65% [25 µM] (active)	-35.9% [25 µM] (active)	-59.1% [25 µM] (active)	-13.6% [25 µM] (active)	-87.1% [25 µM] (active)	-75.7% [25 µM] (active)	-22.8% [25 µM] (active)
Fc1cc2c(cc1Cl)N(c1ncnc3ccc(-c4ccc5n[nH]nc5c4)cc13)CC2	65.5%	88.2%	92.4%	96.9%	80.3%	96.7%	92.1%	97.7%
Cc1nc2sc(C(=O)Nc3cccc(Br)c3)c(N)c2cc1C(O)c1ccccc1 (stereo unspecified)	43.2%	53.7%	4.05% (active)	31%	21.9%	16.2%	18.2%	22.8%
Cc1cccc(/C=C2\CN(C(=O)OC(C)(C)C)C/C(=C\c3cccc(C)c3)C2=O)c1	87.8%	105%	93.1%	7.71% (active)	23.2%	11.2%	103%	74.1%
COc1ccc(C/C(C)=C(\c2ccc(Cl)cc2)c2ccc(OCCN3CCCCC3)cc2)cc1	75.1%	96.7%	102%	88.4%	81.7%	100%	98.5%	104%
Nc1c(C(=O)Nc2ccccc2F)sc2nc3c(cc12)CCCC3	41.9%	56.8%	-7.54% (active)	25.3%	18%	23.7%	57.7%	27.6%
COc1ccc(-c2cc(-c3cccnc3)nc3sc4c(=O)[nH]c(-c5ccc(Cl)cc5)nc4c23)cc1OC	66.8%	91.1%	99.8%	92.2%	73.5%	80.7%	105%	99%
COc1cc(OC)c(/C=C/C(=O)c2c(OC)cccc2OC)c(OC)c1	30.1%	7.43% (active)	-22% (active)	17.7%	25.1%	9.06% (active)	0.761% (active)	8.59% (active)
COc1cc(/C=C2/C=C(c3ccccc3)N(CCc3ccc(S(N)(=O)=O)cc3)C2=O)cc(OC)c1OC	83.5%	94.4%	106%	102%	87.8%	84.7%	105%	105%
CC(C)COc1nc2c(c(=O)n(C)c(=O)n2C)n1C	88.6%	103%	104%	102%	86.4%	107%	102%	99.5%
